# Experimental data as given in PubChem BioAssay (NCATS).
# “And” between values parts separate entries of the source, which are not always exact repeats. Equal values may be shown once. Inconclusive results are not listed. Values without a mark were called inactive. The call rests on the fitted dose curve.
# Target: Bile acid receptor (Homo sapiens) (UniProt Q96RI1)
# Assay: qHTS assay for small molecule agonists of farnesoid X receptor signaling (AID 588527);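 further: series mostly up to about 77 µM; 0% = vehicle basal and 100% = reference agonist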
# Conditions: HEK293T FXR-UAS-bla, beta-lactamase ratio, 16 h; active compounds read high
# Description: NIH Chemical Genomics Center [NCGC] U.S. Environmental Protection Agency [EPA] National Institutes of Environmental Health Sciences [NIEHS] National Toxicology Program [NTP] NCGC Assay Overview The farnesoid-X-receptor (FXR), a nuclear hormone receptor is highly expressed in liver, intestine, kidney and adrenal cortex. Natural ligands of FXR are the bile acids (Cholic acid, Chenodeoxy cholic acid etc). It is an important regulator of diverse metabolic pathways, including the bile acid homeostasis, lipid and glucose metabolisms. FXR regulates the expression of target genes by binding either as a monomer or as a heterodimer with RXR (retinoid X receptor). As FXR regulates a large number of target genes involved in bile acid, lipoprotein and glucose metabolisms, it is a potential pharmacological target for bile acid and lipid disorders. Thus screening environmental chemicals on FXR signaling can be used for the studies focused on metabolic syndrome, hepatic and intestinal toxicity etc.
# NCGC Assay Protocol Summary Using a beta-lactamase reporter-gene under control of Farnesoid X receptor (FXR) response element, a cell-based assay [GeneBLAzer FXR-UAS-bla assay developed by Invitrogen] was used to measure FXR ligands signaling. GeneBLAzer FXR-UAS-bla HEK293T cells were used with assay medium containing 10% dialyzed FBS. The assay was performed in clear bottom black Greiner 1536-well plates. Chenodeoxycholic acid and Guggulsterone were used in the screen as agonist and antagonist positive controls respectively. Library compounds were measured for their ability to stimulate the reporter gene activity. Compounds were screened in a titration series in 1536-well format. […] Data was normalized relative to Chenodeoxycholic acid control (100 uM, 100%), and DMSO only wells (basal, 0%). Concentration-response titration points for each compound were fitted to the Hill equation yielding concentrations of half-maximal stimulation (EC50) and maximal response (efficacy) values. qHTS protocol for FXR beta-lactamase assay in agonist mode [Step] [Parameter] [Value] [Description] 1. Reagent; 6 uL; 5000 cells/well 2. Incubation; 37 C for 5-7 hrs 3. Compounds; 23 nL; 0.59 nM to 92 uM 4. Controls (Chenodeoxycholic acid); 23 nL, - One column with dose response, start 200 uM, 1:2 dilutions in duplicates - Final concentrations of 100 uM and 60 uM in two columns 5. Incubation; 37 C for 16 hrs 6. Detection reagent; 1 uL of CCF4-dye 7. Incubation; RT for 2 hrs 8. Detection; Fluorescence; Envision plate reader
# Bile acid receptor (Homo sapiens), sequence (Q96RI1 whole entry, looked up): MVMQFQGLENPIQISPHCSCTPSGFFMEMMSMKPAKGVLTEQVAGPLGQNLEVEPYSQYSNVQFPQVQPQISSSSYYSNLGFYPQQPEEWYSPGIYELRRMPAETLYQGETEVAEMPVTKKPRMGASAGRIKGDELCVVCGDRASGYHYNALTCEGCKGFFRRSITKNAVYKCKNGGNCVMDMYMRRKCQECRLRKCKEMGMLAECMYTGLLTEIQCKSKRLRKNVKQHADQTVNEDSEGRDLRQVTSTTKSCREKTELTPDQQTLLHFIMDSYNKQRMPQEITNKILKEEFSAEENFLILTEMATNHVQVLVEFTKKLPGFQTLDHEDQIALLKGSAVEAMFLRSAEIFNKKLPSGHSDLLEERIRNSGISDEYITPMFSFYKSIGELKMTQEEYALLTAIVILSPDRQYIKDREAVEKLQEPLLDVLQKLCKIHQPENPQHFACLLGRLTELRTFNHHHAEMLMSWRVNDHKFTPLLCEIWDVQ
row,Compound,activation
1,Nc1ccc([N+](=O)[O-])cc1,-1.05%
2,CCO/N=C(\CC)C1=C(O)CC(c2c(C)cc(C)cc2C)CC1=O (stereo unspecified),1.57%
3,c1cc2ccc3cccc4ccc(c1)c2c34,-4.41% and -1.09%
4,CCCN(CCC)c1c([N+](=O)[O-])cc(S(N)(=O)=O)cc1[N+](=O)[O-],-1%
5,O=[N+]([O-])c1c(Cl)c(Cl)cc(Cl)c1Cl,-1.27%
6,C1=CC2C3C=CC(C3)C2C1 (stereo unspecified),-0.353%
7,OCc1c[nH]c2ccccc12,1.66%
8,COc1ccccc1O,-0.0206% and -3.83% and 1.01%
9,Cc1cc(O)ccc1Cl,1.93%
10,CCOP(=O)(NC(C)C)Oc1ccc(SC)c(C)c1 (stereo unspecified),5.65% and 4.82%
11,O=C(O)COc1nc(Cl)c(Cl)cc1Cl,-0.709%
12,O=C(NO)c1ccccc1,-3.15%
13,Nc1ccc(N=Nc2ccccc2)cc1,-11.4%
14,c1ccc2occc2c1,3.58% and 1.61%
15,O=C(Oc1ccccc1)c1cccc(C(=O)Oc2ccccc2)c1,0.748%
16,C=CCC1=C(C)C(OC(=O)C2C(C=C(C)C)C2(C)C)CC1=O (stereo unspecified),7.39% and 8.42%
17,CS(=O)(=O)c1ccc(C(=O)C2C(=O)CCCC2=O)c([N+](=O)[O-])c1,-1.16%
18,COc1nn(CSP(=S)(OC)OC)c(=O)s1,3.32%

row,Compound,activation
1,Nc1ccc(Cl)cc1N,0.723%
2,C[C@]12C[C@H](O)[C@H]3[C@@H](CCC4=CC(=O)CC[C@@]43C)[C@@H]1CC[C@@H]2C(=O)CO,-2.3%
3,COc1ccc(C(c2ccc(OC)cc2)C(Cl)(Cl)Cl)cc1,7.99% and 4.38% and 7.59%
4,CC1=NN(c2ccccc2)C(=O)C1,-5.46% and -0.633%
5,CCCCCCCCCCCCCC(=O)OC(C)C,-0.914%
6,CCCCCCCCOc1ccc(C(=O)c2ccccc2)c(O)c1,-1.08%
7,CCCCCC[C@H]1C(=O)O[C@H](C)[C@H](NC(=O)c2cccc(NC=O)c2O)C(=O)O[C@@H](C)[C@@H]1OC(=O)CC(C)C,-3.37%
8,CCCCC(CC)COC(=O)c1ccc(N(C)C)cc1 (stereo unspecified),-1.15% and -5.13%
9,Nc1ccc(Sc2ccc(N)cc2)cc1,-1.33%
10,O=[N+]([O-])/N=C1\NCCN1Cc1ccc(Cl)nc1,1.01%
11,CCCOC(=O)c1ccc(O)cc1,0.147% and -2.34% and 4.63%
12,Nc1ccc([N+](=O)[O-])cc1O,-3.53% and -2.23%
13,COC(=O)c1c(Cl)c(Cl)c(C(=O)OC)c(Cl)c1Cl,2.52%
14,Clc1cnc(Oc2ccc(Oc3ncc(Cl)cc3Cl)cc2)c(Cl)c1,0.177%
15,CCCCC(CC)COC(=O)c1ccccc1C(=O)OCC(CC)CCCC (stereo unspecified),0.71% and -2.22%
16,CC(C)(C)c1ccc(O)c(O)c1,9.58% and -7.97%
17,S=c1[nH]c2ccccc2s1,-0.945% and -0.0694%
18,Nc1cccc2c(N)cccc12,-1.29% and -1.59%
